Here are results for 21 molecules from PubChem BioAssay (Tox21).

Records with an inconclusive call do not appear. Calls of active or inactive are those of the source. The call rests on the fitted dose curve; in most records, active means well fitted cell-killing curve with a large enough effect in the repeat runs; inconclusive means weak or mixed curves, or effect the other way; inactive means no such curve, though single readings can be large or run the other way.

This assay in a line: qHTS assay to identify small molecule antagonists of the peroxisome proliferator-activated receptor gamma (PPARg) signaling pathway - cell viability counter screen (AID 743194). Further: nearly all actives have a fitted effect of over 55% in size. To be noted: PPARg-bla HEK293H viability, CellTiter-Glo luminescence, 17 h, co-treated with 50 nM rosiglitazone; series mostly up to 62.6 µM. The procedure, abridged: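 PPARg-UAS-bla HEK293H cells were plated, rested 5 h at 37 C, then treated with compounds plus rosiglitazone (50 nM final) for 17 h at 37 C; viability was then read by CellTiter-Glo luminescence after 30 min at room temperature.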
(Quantitative high-throughput screening tests each substance at several concentrations.)
Consider `O=Cc1cccc(Br)c1`, for which the outcome was inactive. As for `CN1[C@@H]2CC[C@H]1CC(OC(=O)C(O)c1ccccc1)C2` (stereo partly specified), the entry is “inactive”; as for `CCCCCCCCN1CCCC1=O`, “inactive”. Next, `CC[N+](C)(CC)CCOC(=O)C1c2ccccc2Oc2ccccc21`: “inactive”; `CCOC(=O)OC(C)OC1=C(C(=O)Nc2ccccn2)N(C)S(=O)(=O)c2ccccc21` (stereo unspecified): “inactive”. For `CCCCCCCC1CCCC1=O` (stereo unspecified), the outcome was inactive.

For `[Ca+2]`, the outcome was inactive. Next, `CC(CO)(CO)[N+](=O)[O-]`: “inactive”.

Turning to `CCCc1ncc(C[n+]2ccccc2C)c(N)n1`, the outcome was inactive.

Turning to `CN1CC(=O)N/C1=N/C(=O)Nc1cccc(Cl)c1`, the result was inactive. Turning to `CC(C)(C)C(=O)Oc1ccc(S(=O)(=O)Nc2ccccc2C(=O)NCC(=O)O)cc1`, the outcome was inactive. As for `Cc1ccc(-c2ncc(Cl)cc2-c2ccc(S(C)(=O)=O)cc2)cn1`, the entry is “inactive”; as for `CCCCN1C=CN(C)C1`, “inactive”. For the molecule `NC(CCC(=O)O)C(=O)O` (stereo unspecified), the result was inactive. On to `CC(CC=O)CC(C)(C)C` (stereo unspecified), for which the outcome was inactive. Regarding `C[N+]1(C)[C@@H]2CC(OC(=O)[C@H](CO)c3ccccc3)C[C@H]1[C@@H]1O[C@@H]12` (stereo partly specified), the result was inactive.

In the case of `CC(=O)c1ccc2ccccc2c1`, the result was inactive. For `CCCCc1ccc2c(n1)[C@@H](c1ccc(OC)cc1C[C@H](C)C(=O)O)[C@H](C(=O)O)[C@H]2c1ccc2c(c1)OCO2`, the result was inactive.

For the molecule `CN(C)[C@@H]1C(=O)C(C(=O)NCN2CCCC2)=C(O)[C@@]2(O)C(=O)C3=C(O)c4c(O)cccc4[C@@](C)(O)C3C[C@@H]12` (stereo partly specified), the outcome was inactive. Next, `NS(=O)(=O)Cc1noc2ccccc12`: “inactive”; `CN(C)C(=O)Oc1ccc[n+](C)c1`: “inactive”.
